PubChem BioAssay (NCI)
This is part of a sample that, as a whole, favours compounds with a hit. Of some 83,000 tested, about 20% had one in any assay.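 Growth was measured after 48 h exposure to one concentration of compound in 96-well plates. Values under 10 count as active.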 Values without a mark were called inactive. The source made the active and inactive calls.

Legend:
Experiment in all cases: NCI-60 one-dose screen, 48 h (100 = growth as untreated, 0 = no growth, -100 = all killed)
[1] = tested on: NCI-H23 lung; conditions: 10 µM unless noted
[2] = tested on: NCI-H226 lung; conditions: 10 µM unless noted
[3] = tested on: NCI-H322M lung; conditions: 10 µM unless noted
[4] = tested on: NCI-H460 lung; conditions: 10 µM unless noted
[5] = tested on: HOP-92 NSCLC; conditions: 10 µM
[6] = tested on: NCI-H522 lung; conditions: 10 µM
[7] = tested on: A549/ATCC NSCLC; conditions: 10 µM unless noted
[8] = tested on: COLO 205 colon; conditions: 10 µM unless noted
[9] = tested on: DU-145 prostate; conditions: 10 µM unless noted
[10] = tested on: K-562 leukemia; conditions: 10 µM unless noted
[11] = tested on: MALME-3M melanoma; conditions: 10 µM unless noted
[12] = tested on: MDA-MB-231 breast; conditions: 10 µM unless noted
[13] = tested on: SF-268 CNS; conditions: 10 µM unless noted
[14] = tested on: SF-539 CNS; conditions: 10 µM unless noted
[15] = tested on: UACC-257 melanoma; conditions: 10 µM unless noted
[16] = tested on: M14 melanoma; conditions: 10 µM unless noted
[17] = tested on: 786-0 renal; conditions: 10 µM unless noted
[18] = tested on: RXF 393 renal; conditions: 10 µM unless noted
[19] = tested on: SF-295 CNS; conditions: 10 µM unless noted

SMILES	growth [1]	growth [2]	growth [3]	growth [4]	growth [5]	growth [6]	growth [7]	growth [8]	growth [9]	growth [10]	growth [11]	growth [12]	growth [13]	growth [14]	growth [15]	growth [16]	growth [17]	growth [18]	growth [19]
O=[N+]([O-])c1ccc(-c2ncc(-c3ccc(O)cc3O)[nH]2)cc1	105%	102%	116%	109%	88.5%	124%	44.9%	112%	143%	95.6%	218%	104%	101%	118%	-43.6% (active)	135%	–	–	–
CCCCCCCCCCCCc1ccc([N+](CC)(CC)CC)cc1	17.6%	59.3%	88.5%	44%	40.9%	–	61.1%	20.3%	58.8%	16.3%	-11.1% (active)	41.7%	47.8%	58.7%	13.6%	32.5%	65.6%	45.8%	48.9%
CCOC(=O)C(C)C(C)(O)c1ccccc1 (configuration not stated)	98.5%	94.1%	93.2%	103%	–	–	–	112%	110%	100%	84.2%	103%	98.6%	105%	–	96.3%	94.1%	103%	103%
COc1ccccc1CNCCCN1C(=O)c2ccc3c4c(ccc(c24)C1=O)C(=O)N(CCCNCc1ccccc1OC)C3=O	-72.8% (active)	-64.7% (active)	-46.6% (active)	–	-19.5% (active)	-90% (active)	-86.5% (active)	-6.12% (active)	-81.4% (active)	-44.2% (active)	-73.6% (active)	-13.1% (active)	-64.4% (active)	-70.7% (active)	-97.9% (active)	-61.9% (active)	-50% (active)	-93.9% (active)	-56.3% (active)
Br/C(=N\Nc1nn[nH]n1)c1ccccc1	98.9%	90.6%	96.3%	105%	–	–	–	104%	119%	110%	104%	96.4%	114%	96.7%	–	99%	92.2%	96.3%	101%
COc1cc2oc(-c3ccc(NC(=O)c4ccccc4)cc3)cc(=O)c2c(OC)c1OC	82.4%	85.4%	69.4%	–	69.2%	–	80.3%	–	82.3%	102%	74.8%	74.9%	77.5%	81.6%	97.3%	92.8%	90.4%	90.2%	77.4%
CN1C(=O)C(=Cc2coc3ccc(Br)cc3c2=O)C(=O)N(C)C1=O	94.5%	97.2%	124%	–	81.3%	95%	97.8%	106%	103%	127%	139%	97.6%	97.6%	100%	101%	99.8%	112%	93.6%	120%
C=CC1CN2CCC1CC2C(O)c1ccnc2ccc(OC)cc12 (configuration not stated)	98.3%	91.9%	94.4%	98.5%	–	–	97.3%	106%	127%	106%	95.6%	96.7%	103%	98.3%	106%	98.9%	92%	97%	91.6%
C/C=C(/C)C(=O)OC1C=C(CO)C(=O)C(OC(=O)C(C)(O)C(C)Cl)C1C(C)C (configuration not stated)	-50.1% (active)	-19.4% (active)	-10.6% (active)	–	-50.2% (active)	-34.4% (active)	-18% (active)	–	3.58% (active)	1.56% (active)	-76.6% (active)	-5.1% (active)	10.4%	-43.7% (active)	-19.7% (active)	–	-72.1% (active)	-63.6% (active)	-41.4% (active)
COc1ccc(-c2nc(SCC(C)C)nc(Nc3ccc(C)cc3)c2C#N)cc1	73.9%	65.6%	52.9%	–	73.9%	81.4%	52.6%	46.6%	85.9%	68.8%	74.3%	68.4%	85.3%	63.5%	103%	88.8%	24.4%	88.2%	64.4%
O=CN/N=C/c1ccc(Cl)c([N+](=O)[O-])c1	26.5%	35.4%	28.6%	8.54% (active)	–	–	14.5%	26%	24.5%	15.4%	30%	43.9%	21.5%	22.2%	18.2%	29%	31.6%	40.1%	3.88% (active)
COc1cc(C(=O)Nc2ccc(N(C)C)cc2)cc(OC)c1OC	95.4%	91%	93.4%	99.8%	–	–	–	100%	107%	42.8%	80.6%	96.4%	99.1%	96.1%	–	89.8%	96.4%	95.7%	91.7%
COC(=O)c1c[n+]([O-])ccc1OC	106%	107%	97.1%	107%	–	–	105%	109%	114%	71.1%	92.1%	99.4%	116%	122%	–	104%	100%	108%	88.1%
CC(=O)Nc1ccc(S(=O)(=O)Cl)cc1	112%	95.5%	111%	102%	–	–	104%	108%	107%	98.1%	111%	118%	109%	100%	131%	118%	104%	96.2%	–
COC(=O)C(Cc1cnc[nH]1)N1CC(=O)N2[C@@H](c3ccccc3)SC[C@H]2C1=O (some centres not stated)	100%	143%	112%	109%	–	–	96.4%	124%	117%	106%	108%	116%	104%	105%	96.7%	101%	107%	193%	93.5%
COc1cc(OC)c(/C=C/c2ccc3ccccc3[n+]2C)c(OC)c1	1.71% (active)	26.2%	17.7%	1.55% (active)	–	–	–	-51.5% (active)	22.3%	9.98% (active)	3.03% (active)	28.2%	18%	-23.7% (active)	–	15.9%	18.5%	34.5%	-32.7% (active)
O=C(C(=O)N1CCOCC1)c1ccc(O[C@H]2O[C@H](CO)[C@@H](O)[C@H](O)[C@@H]2O)cc1	99.9%	95.8%	91.7%	–	102%	93.9%	106%	119%	122%	106%	102%	98.4%	123%	99.2%	107%	98.8%	97.1%	103%	107%
CC([C@H]1CC=C2C3CCC4=C[C@@H](N(C)C)CC[C@]4(C)C3CC[C@@]21C)N(C)C (some centres not stated)	51.9%	47.9%	83.3%	–	70.2%	98.2%	72%	-65.1% (active)	57%	–	83.9%	-6.46% (active)	2.29% (active)	4.25% (active)	17.9%	-56.8% (active)	-5.65% (active)	–	-86.8% (active)
